# TGFb SMAD3 inh – blocks TGF-b signaling; HepG2 CAGA-GFP TGF-b/SMAD3 reporter, GFP fluorescence, 18 h; TGF-beta stimulated, 500 pg/mL final; Potency, µM (highest dose often 46.1 µM), for inactives: at the top dose activity, negative = inhibition, hits mostly inhibitors; hit rate 1.2% among 410,000; further: on the % scale 0 is the no-effect control and ±100 the full control effect; nearly all actives have a fitted effect of over 65% in size
#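 Per well, imaged GFP fluorescence of HEPG2 CAGA-GFP cells gives the signal; cells get compound, then TGF-beta (500 pg/mL final), 18 h at 37 degrees C; %Activity versus -TGF-beta and +DMSO controls.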
# KB-V1 MDR tox – kills drug-selected multidrug resistant KB-V1 cells. KB-V1 MDR cells viability, CellTiter-Glo, 72 h. Potency, µM (titrated, usually from 46.1 µM), hits mostly cytotoxic. hit rate 3.4% among 400,000. AID 1347076; further: on the % scale 0 is the no-effect control and ±100 the full control effect; nearly all actives have a fitted effect of over 60% in size
#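 In this primary screen, KB-V1 cells overexpressing P-gp are incubated with library compounds (lowest to highest concentration) for 72 h at 37 degrees C before a luminescent ATP viability read.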
# KB-3-1 cytotox – KB-3-1 parental cell cytotoxicity | KB-3-1 viability, CellTiter-Glo ATP luminescence, 72 h | Potency, µM (titrated, usually from 46.1 µM), hits mostly cytotoxic | hit rate 1.4% among 400,000; further: on the % scale 0 is the no-effect control and ±100 the full control effect; nearly all actives have a fitted effect of over 60% in size
#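 Cytotoxicity measured as CellTiter-Glo luminescence after 72 h at 37 C. Compound titrations were pinned onto drug-naive KB-3-1 parental adenocarcinoma cells grown in DMEM with 10% FBS, and normalized data fitted to concentration-response curves.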
# HepG2 tox – HepG2 cytotoxicity, counter-screen for TGF-b inhibitors; HepG2 CAGA-GFP viability, ATP luminescence, 18 h; Potency, µM (titrated, usually from 46.1 µM), for inactives: top-dose activity change, negative = cytotoxicity, usual class: cytotoxic; hit rate 0.76% among 410,000; AID 588856
#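 HepG2 CAGA-GFP cells (1000/well, DMEM with 1% FBS) received compound, then TGF-beta at 500 pg/mL final, and were incubated 18 hours at 37 degrees C. Viability was read by CellTiter-Glo luminescence. Media-only wells were set as complete cell-killing and DMSO as no toxicity.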
# ATXN2 expr inh – ATXN2 expression inhibition; HEK-293 ATXN2-luciferase reporter, luminescence, 24 h; Potency, µM (doses to about 57 µM), for inactives: at the top dose activity change, negative = inhibition, actives largely listed as inhibitors; hit rate 0.72% among 360,000; further: on the % scale 0 is the no-effect control and ±100 the full control effect; nearly all actives have a fitted effect of over 55% in size
#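 ATXN2-luciferase reporter cells (luciferase flanked by upstream and downstream ATXN2 gene portions) were treated 24 h at 37 °C with compounds at up to 57 uM. SteadyGlo luminescence gave expression; GF-AFC fluorescence gave viability.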
# S2 tox – viability counter-screen for ATXN expression inhibitors | S2 cells (HEK-293 line with an ATXN2-luciferase reporter) viability, CellTiter-Fluor protease fluorescence, 24 h | Potency, µM (titrated, usually from 56.7 µM), actives largely listed as cytotoxic | hit rate 0.49% among 400,000 | AID 651635; further: nearly all actives have a fitted effect of over 40% in size
# Active calls of the source: *; i = inactive; ? = inconclusive; . = no result given; ! = repeats disagree. Sampled rows, rich in hits. Any-hit rate of the full collection: about 5.9%. The call rests on the fitted dose curve; in most records, active means well fitted curve in the direction sought with a large enough effect; inconclusive means small, poorly fitted or top-dose-only effect, or another doubt; inactive means no such curve, though single readings can be large; an effect the other way counts as inactive or inconclusive. Potency means the concentration at half of the fitted maximal effect.
SMILES,TGFb SMAD3 inh,KB-V1 MDR tox,KB-3-1 cytotox,HepG2 tox,ATXN2 expr inh,S2 tox
Cc1ccc(N2CC(C(=O)Nc3ccccc3C(=O)NC3CCCCC3)CC2=O)cc1 (stereo not given),12.7%,3.66µM*,i,-3.8%,2.9%,i
N#C/C(N=Nc1ccccc1O)=N\Nc1ccccc1O,?,?,16.4µM*,-66.6%,?,15.8µM*
CCN1CCN(c2c(S(=O)(=O)c3ccc(C)c(C)c3)cnc3cc(OC)c(OC)cc23)CC1,-5.4%,?,?,-29.8%,-20.3%,i
O=S1(=O)N[C@H](Cc2ccccc2)COc2cc(N3CCC[C@H]3CO)ccc21,.,i,i,.,29.5%,i
CCc1ccc(CNCc2c(C(=O)O)n(Cc3cccc(F)c3)c3cc(OC)ccc23)cc1,?,i,i,-101.3%,?,31.6µM*
CN(CCOc1cccc2ccccc12)Cc1ccccc1,-18.1%,i,i,-1.1%,-1.0%,i
Cc1ccc(C(=O)Nc2ccncc2)cc1S(=O)(=O)N1CCOCC1,59.7%,i,i,-13.4%,-11.9%,i
CC1CCN(S(=O)(=O)c2ccc3c(c2)N(CC(=O)NC(C)c2ccccc2)C(=O)CS3)CC1 (stereo not given),?,i,i,-26.7%,12.2%,i
COc1ccc(CCCNC(=O)C2Cc3c(-c4cccc(NC(C)=O)c4)ccnc3O2)cc1 (stereo not given),?,?,6.51µM*,-6.4%,?,i
CCn1c(C(=O)N2CCCC(C(=O)O)C2)cc2sccc21 (stereo not given),8.4%,i,i,24.2%,2.9%,i
COc1ccc(C(c2nnnn2-c2c(C)cccc2C)N2CCN(C/C=C/c3ccccc3)CC2)cc1 (stereo not given),-23.6%,?,i,-14.2%,15.4%,i
CC(=O)NC1=NN(C(C)=O)C(C)(c2ccccc2)S1 (stereo not given),1.0%,7.31µM*,8.2µM*,-20.1%,-17.6%,i
CCC(C)NC(=O)CCSc1nc(-c2ccc(OC)cc2)cc(C(F)(F)F)n1 (stereo not given),-5.1%,?,i,-22.4%,-8.6%,i
CC1(C)CC(=O)/C(=C(\O)c2ccccc2)C(=NCCc2ccccc2)C1,?,5.8µM*,i,-0.2%,8.7%,i
O=Cc1ccc2noc(-c3ccc(Cl)cc3)c2c1,-1.0%,23.1µM*,?,-4.0%,52.7%,i
NC(=O)c1cc([N+](=O)[O-])ccc1NCc1ccc(N)cc1,?,i,i,6.3%,3.55µM*,i
Oc1cc2c(cc1C(c1ccc(Br)cc1)N1CCCC1)OCO2 (stereo not given),?,i,i,14.1µM*,-36.0%,i
CCn1c(-c2csc3ccccc23)n[nH]c1=S,-18.9%,7.31µM*,18.4µM*,-8.7%,0.3%,i
Cc1ccc(NC(=O)CNCc2ccc(Cl)cc2Cl)cc1S(=O)(=O)N(C)C,-0.4%,13µM*,?,10.0%,-24.5%,?
Cc1cc(C(=O)C(C)Sc2cccc[n+]2[O-])c(C)n1-c1ccc(Cl)cc1 (stereo not given),16.6%,20.6µM*,?,4.8%,-1.0%,i
CN1CCN(C(=O)CCN2C(=O)/C(=C/c3cccc(Br)c3)SC2=S)CC1,17.8µM*,i,?,-175.4%,88.1%,?
COc1ccc(C(=O)C=Cc2ccc(OCc3ccccc3)c(OC)c2)cc1OC,15.2%,?,?,-1.3%,.,i
CC1=C(C(=O)N(C(C)C)C(C)C)CC(CC(=O)NC2CCCCC2)C(=O)N1Cc1ccc(F)cc1 (stereo not given),?,i,i,-13.3%,0.4%,i
CCn1cc(C(=O)O)c(=O)c2cc(F)c(N/N=C/c3ccccc3)cc21,-17.5%,7.31µM*,?,5.2%,-20.5%,i
CCOC(=O)C1(Nc2nccs2)Sc2ccccc2NC1=O (stereo not given),-10.0%,?,5.8µM*,-22.4%,-19.4%,?
SMILES,TGFb SMAD3 inh,KB-V1 MDR tox,KB-3-1 cytotox,HepG2 tox,ATXN2 expr inh,S2 tox
COC(=O)c1cccc(S(=O)(=O)N2CCC(n3nnc4cc(F)ccc43)CC2)c1,-30.7%,16.4µM*,i,-45.1%,-20.2%,i
COc1ccc(Cl)cc1NC(=O)CN(C)C(=O)C1COc2ccccc2O1 (stereo not given),-6.7%,16.4µM*,i,-7.6%,-15.4%,?
O=S(=O)(c1cccc2cnccc12)N1CCCNCC1,8.3%,i,?,-24.1%,25.1µM*!,i
Cc1ccc(CNC(=O)Cc2ccc(-c3ccccc3)cc2)cc1,-19.9%,i,i,-22.3%,0.1%,?
COc1ccc(CCNC(=O)CCS(=O)(=O)c2cc(Br)cc3c2N(C(C)=O)CC3)cc1OC,-20.5%,i,i,-5.8%,9.3%,i
Cc1ccc2c(c1)N(CC(=O)N1CCCc3ccccc31)C(=O)CO2,?,11.6µM*,i,-32.0%,-7.2%,i
COc1cc(NC(=O)c2c(C)oc3c2C2=NCCN2C=N3)cc(OC)c1OC,?,?,i,-13.4%,-1.8%,i
CCOc1ccc(CN2CCN(Cc3ccc4c(c3)c3ccccc3n4CC)CC2)cc1,10µM*,.,.,-76.5%,.,.
CC(C)Cn1c(=O)c2ccccc2n2c(CCC(=O)NCc3ccc(Cl)cc3)nnc12,1.0%,.,.,-5.4%,.,.
O=C(NCC1CCC2(CCN(Cc3cccc4ncccc34)CC2)O1)c1ccccc1 (stereo not given),.,.,.,.,.,i
COc1ccc(-n2cnnc2SCC(=O)Nc2cccc(S(=O)(=O)N3CCCCC3)c2)cc1,-0.9%,14.6µM*,i,11.3%,-15.6%,i
CCn1c2ccccc2c2cc(CN3CCN(Cc4ccc(OC)c(OC)c4)CC3)ccc21,?,.,.,-63.1%,.,.
Cc1cc(C)cc(NC2=NC3(CCCCC3)N=C(N)N2)c1,3.5%,i,?,23.9%,-0.4%,i
O=C(/C=C\c1ccco1)Oc1cccc2cccnc12,3.16µM*,i,?,-74.0%,.,i
O=C(c1ccccc1)c1nn(-c2cccc(Cl)c2)c2nc(-c3ccccc3)cc(=O)n12,-9.5%,4.11µM*,?,27.1%,-14.4%,i
N#C/C(=C\c1cccc(O)c1)C(=O)N1CCCCC1,12.8%,?,i,-14.7%,14.5%,i
Cc1cccc(C)c1OCC(=O)N1CCC(c2nc3ccccc3o2)CC1,0.0%,.,.,-29.3%,.,.
C=CCn1c2ccccc2c2nnc(SCC(=O)OC)nc21,-0.6%,i,i,1.4%,.,i
Cc1cc(C=O)cc(C)c1[N+](=O)[O-],-17.4%,i,i,-4.5%,.,.

# Source: PubChem
